Source: PubChem
Hits are enriched below; roughly 7.3% of the tested compounds scored in any of these assays.
NPC1 prom act: activates the NPC1 promoter; AID 485313; Huh7 NPC1 promoter luciferase reporter, 24 h; Potency, µM (top dose mostly 9.22 µM), for inactives: top-dose activation, hits mostly activators; 320,000 compounds, 2.4% hits; note: % of control where 0% means no effect; nearly all actives have a fitted effect of over 60% in size
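Huh7 reporter cells (NPC1 promoter driving luciferase) are dosed with compound for 24 h at 37 °C, 5% CO2; luciferase detection reagent is then added and luminescence measured after 10 min at ambient temperature.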
p53 reactivator: mutant p53 re-activation in reporter cells; H1299 p53-A138V BP100-luciferase reporter, luminescence, 24 h; Potency, µM (doses to about 92.2 µM), for the others: at the highest dose activity change, positive = activation, usual class: activators; 320,000 compounds, 0.063% hits; AID 504706; note: % of control where 0% means no effect; nearly all actives have a fitted effect of over 45% in size
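H1299 (p53-null), stable ts p53-A138V + BP100-Luc; 1000 cells/well, Opti-MEM/10% FBS; cpd 4 pt, 1:5; 24 h, 37 deg C, 5% CO2; detection reagent 10 min RT; luminescence.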
FLuc counter: counter-screen for miR-21 project: firefly luciferase inhibitors or activators | P08659 | purified FLuc, Km substrates, luminescence inhibition | Potency, µM (doses to about 57.5 µM), inactives show at the highest dose activity change, negative = inhibition, most hits filed as inhibitors | 360,000 compounds, 6.9% hits | AID 588342;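 note: plate controls were vehicle for no effect and reference inhibitor for full effect; nearly all actives have a fitted effect of over 55% in size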
Target sequence (P08659 whole entry, looked up): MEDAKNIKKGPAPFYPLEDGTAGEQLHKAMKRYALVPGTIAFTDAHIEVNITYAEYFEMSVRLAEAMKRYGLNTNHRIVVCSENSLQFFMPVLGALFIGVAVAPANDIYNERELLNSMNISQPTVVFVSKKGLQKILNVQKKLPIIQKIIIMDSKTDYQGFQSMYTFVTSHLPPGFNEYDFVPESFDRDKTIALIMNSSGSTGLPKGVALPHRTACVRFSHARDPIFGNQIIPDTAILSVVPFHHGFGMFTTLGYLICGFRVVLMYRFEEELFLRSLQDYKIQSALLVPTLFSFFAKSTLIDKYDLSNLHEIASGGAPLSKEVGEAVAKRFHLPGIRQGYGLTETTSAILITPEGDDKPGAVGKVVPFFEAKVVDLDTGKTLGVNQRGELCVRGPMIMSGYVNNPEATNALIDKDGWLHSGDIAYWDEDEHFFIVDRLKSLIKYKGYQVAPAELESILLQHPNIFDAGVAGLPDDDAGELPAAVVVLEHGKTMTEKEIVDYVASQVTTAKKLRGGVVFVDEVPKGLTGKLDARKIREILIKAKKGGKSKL
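Purified P. pyralis luciferase (10nM final) with 10uM D-luciferin and 10uM ATP (Km levels) in 50mM Tris acetate pH 7.5, 10mM Mg acetate, 0.01% Tween-20, 0.05% BSA; qHTS 6-point titration, ~60 µM downward; luminescence read.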
SMN2 splice up: enhancers of SMN2 splice variant expression | HEK293 SMN2-luciferase splicing reporter, luminescence, 30-36 h | Potency, µM (highest dose often 46.1 µM), without a hit: at the top dose activity change, positive = activation, usual class: activators | 210,000 compounds, 2.8% hits | AID 1458; note: % of control where 0% means no effect; nearly all actives have a fitted effect of over 55% in size
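HEK293 cells carry an SMN2 minigene-luciferase reporter in which exon 7 inclusion puts luciferase in frame. Cells were seeded at 2000 cells/well, attached for 10-12 hours, then exposed to compounds for 30-36 hours at 37C before ONE-Glo luminescence.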
ELG1 genotoxic: inducers of genotoxicity in HEK293T ELG1-luciferase cells. HEK293T ELG1-luciferase reporter, luminescence, 16 h. Potency, µM (doses to about 46 µM), inactives show at the top dose activity change, positive = activation, usual class: activators. AID 504466. 330,000 compounds, 1.3% hits; note: % of control where 0% means no effect; nearly all actives have a fitted effect of over 60% in size
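ELG1-luciferase HEK293T cells, 2,000/well; compound pinned in; 16 hr, 37 °C, 5% CO2; ONE-Glo, 30 min RT; luminescence on CCD imager.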
Rab9 prom act: Rab9 promoter activation; Huh7 Rab9 promoter-luciferase reporter, luminescence, 24 h; Potency, µM (doses to about 9.22 µM), for the others: at the highest dose activation, negative = inhibition, actives largely listed as activators; 320,000 compounds, 2.8% hits; AID 485297; note: % of control where 0% means no effect; nearly all actives have a fitted effect of over 60% in size
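Stable Rab9-luc Huh7, 1500 cells/well, 2 h settle; cmpd in DMSO, 24 h, 37 °C/5% CO2; luciferase reagent 10 min RT; luminescence.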
Starred values were filed as active, the others as inactive; [ ] = another dose, or the depositor's remark. Calls come from the whole dose curve; as a rule, active = well fitted curve in the direction sought with a large enough effect; inconclusive = small, poorly fitted or top-dose-only effect, or another doubt; inactive = no such curve, though single readings can be large; an effect the other way counts as inactive or inconclusive. Potency is the fitted concentration of half-maximal effect.

`CSCC[C@@H](C(=O)Nc1ccc2c(c1)OCCO2)N1Cc2ccccc2C1=O` gave NPC1 prom act 9.4%, p53 reactivator inconclusive, FLuc counter 19µM*, SMN2 splice up 20.2%, ELG1 genotoxic inconclusive and Rab9 prom act 5.0%.
For O=C(CCc1nnc(-c2ccc(-c3ccccc3)cc2)o1)NCCc1ccccn1 the results were NPC1 prom act 18.9%, p53 reactivator -5.3%, FLuc counter 19µM*, ELG1 genotoxic inconclusive and Rab9 prom act 13.6%.
`CCOc1ccc(C2=NC(c3ccncc3)=Nc3ccc(C)cc3N2)cc1OCC` gave FLuc counter -0.6% and SMN2 splice up 12.4%.
Screening CC(=O)c1ccc(NC(=O)c2sc(-n3nc(C)c(CCC(C)C)c3C)nc2C)cc1 returned FLuc counter -6.3%.
Screening O=C(NNC1=NCCCCC1)Nc1cccc(Cl)c1 returned NPC1 prom act inconclusive, p53 reactivator 29.5%, FLuc counter 16.9µM*, SMN2 splice up 22.4µM*, ELG1 genotoxic 10.6% and Rab9 prom act 1.12µM*.
For CCCCSc1nnc(-c2c[nH]c3ccccc23)n1C the results were NPC1 prom act inconclusive, p53 reactivator inconclusive, FLuc counter 15.1µM*, SMN2 splice up -8.9%, ELG1 genotoxic inconclusive and Rab9 prom act inconclusive.
For O=C(c1ccc(Cl)cc1)c1cnc(-c2ccccc2)s1 the results were NPC1 prom act 2.24µM*, p53 reactivator -0.1%, FLuc counter inconclusive, SMN2 splice up 3.4%, ELG1 genotoxic 12.7% and Rab9 prom act 2.82µM*.
Screening Cc1c(C(=O)N2CCOCC2)oc2c1-c1nn(CC(=O)NCc3ccccc3)cc1CC2 returned FLuc counter -2.6%.
For O=C(Nc1ccn(Cc2ccc(Cl)cc2)n1)c1ccc2c(c1)OCO2 the results were FLuc counter 21.3µM* and SMN2 splice up 6.4%.
C(=Nc1ccc(Nc2ccccc2)cc1)c1ccc2ccccc2c1 was read as NPC1 prom act -11.8%, p53 reactivator 14.4%, FLuc counter inconclusive, SMN2 splice up 21.9%, ELG1 genotoxic -1.1% and Rab9 prom act -1.5%.
For CCOc1ccccc1CNC(=O)c1cnc2sc(N3CCOCC3)nn2c1=O the results were FLuc counter -6.0%.
COc1ccc(OC)c(NC(=O)c2oc3c(c2C)-c2nn(Cc4ccc(Cl)cc4)cc2CC3)c1 was read as FLuc counter 3.7%.
Screening CCCCc1nc2c(c3c1C[C@H](C)OC3)CN(C(=O)c1cc(I)ccc1F)CC2 returned SMN2 splice up -17.4%[9.22 µM].
For CCC(=O)NNc1ncnc2c1cnn2-c1ccccc1 the results were NPC1 prom act -4.6%, p53 reactivator -2.8%, FLuc counter 6.3%, SMN2 splice up 18.9%, ELG1 genotoxic 11.4% and Rab9 prom act -1.6%.
O=S(=O)(Nc1ccc(-c2ccc(N3CCCCC3)nn2)cc1)c1ccc(OC(F)(F)F)cc1 was read as FLuc counter 21.3µM*.
Cc1cccc(N=C2NN=C(c3ccc4c(c3)OCCO4)CS2)c1 was read as NPC1 prom act 2.82µM*, p53 reactivator inconclusive, FLuc counter 1.2µM*, SMN2 splice up -3.4%, ELG1 genotoxic inconclusive and Rab9 prom act 2.82µM*.
For O=C(O)c1ccc(NC(=O)c2cn(-c3ccccc3)nc2-c2ccc(Br)cc2)cc1 the results were NPC1 prom act 0.2%, p53 reactivator 7.2%, FLuc counter 3.79µM*, SMN2 splice up 6.5%, ELG1 genotoxic -0.2% and Rab9 prom act -4.9%.
`CC(=O)OCC1C2CC[C@H]3C(OCc4ccc(F)cc4C(F)(F)F)OC[C@]4(C)[C@H]3C2=C(CN4C(=O)OC(C)(C)C)[C@H](C)C1COC(C)=O` (stereo partly drawn) gave SMN2 splice up -4.7%.
For O=C(CCN1C(=O)S/C(=C/c2ccccc2)C1=O)Nc1ccc(C(=O)O)c(O)c1 the results were NPC1 prom act 22.5%, p53 reactivator inconclusive, FLuc counter 2.39µM*, ELG1 genotoxic 7.9% and Rab9 prom act 24.2%.
CCC1CCCCN1CCCNC(=O)c1ccc2c(c1)N(Cc1ccccc1F)C(=O)c1ccccc1S2(=O)=O (stereo not drawn) was read as FLuc counter 2.6% and SMN2 splice up -75.9%.
For Cc1cc(C)c2c(N)c(C(=O)N/N=C/c3cccnc3)sc2n1 the results were NPC1 prom act inconclusive, p53 reactivator 18.1%, FLuc counter inconclusive, ELG1 genotoxic 11.1% and Rab9 prom act inconclusive.
Screening Cc1c(NC(=O)Nc2cccc(C(F)(F)F)c2)c(=O)n(-c2ccccc2)n1C returned NPC1 prom act -1.9%, p53 reactivator -11.0%, FLuc counter -2.1%, ELG1 genotoxic 2.3% and Rab9 prom act -0.2%.
For Cn1ccc(C(=O)Nc2ccc(Br)cc2Br)n1 the results were NPC1 prom act 3.55µM*, p53 reactivator inconclusive, FLuc counter 3.01µM*, SMN2 splice up 5.01µM*, ELG1 genotoxic 4.61µM* and Rab9 prom act 3.16µM*.
For O=C(Nc1ccc2cccnc2c1)c1ccc(Br)cc1 the results were NPC1 prom act 16.2%, FLuc counter 19µM*, ELG1 genotoxic 9.7% and Rab9 prom act 6.7%.
For Cc1ccc(CNC(=O)c2cc(Sc3ccc(F)cc3F)nc3ccccc23)cc1 the results were FLuc counter -0.4%.
For COc1ccc(N2C(=O)CS/C2=C\[N+](=O)[O-])cc1 the results were NPC1 prom act -0.6%, p53 reactivator 3.4%, FLuc counter 3.6%, SMN2 splice up -7.2%, ELG1 genotoxic -2.4% and Rab9 prom act -33.1%.
For CN(C)c1ccc(NC(=O)Cn2cc(S(=O)(=O)Cc3ccccc3Cl)c3ccccc32)cc1 the results were FLuc counter 9.53µM*.
`CCc1cc(C(=O)NNC(=S)Nc2ccccc2C)cs1` gave NPC1 prom act 3.55µM*, p53 reactivator inconclusive, FLuc counter 6.75µM*, SMN2 splice up 14.1µM*, ELG1 genotoxic inconclusive and Rab9 prom act 2.82µM*.
COc1ccc(-c2nc(-c3ccccc3)c(Nc3c(C)cccc3C)o2)cc1 was read as SMN2 splice up 14.9%.
For COc1ccccc1NC(=O)c1ccc2c(=O)n3c(nc2c1)CCC3 the results were NPC1 prom act 21.4%, p53 reactivator 16.2%, FLuc counter -22.2%, ELG1 genotoxic -1.1% and Rab9 prom act 8.1%.
